Results filed as inconclusive are left out. Active and inactive are the calls of the source. How the source made its calls: active means hit-call score of the fitted dose curve at least 0.9, where 1 is the maximum; inconclusive means response in the unintended direction; inactive means score below 0.9.
The molecules below were run against Nuclear receptor subfamily 1 group I member 2 (Homo sapiens) (UniProt O75469) (assay: NVS_NR_hPXR: NovaScreen (NVS) Nuclear Receptor Binding Assay for human Pregnane X Receptor (PXR) (AID 2283365);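 further: a drop in FRET signal versus DMSO baseline means the compound binds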).
Chain of Nuclear receptor subfamily 1 group I member 2 (Homo sapiens) (O75469 whole entry, looked up): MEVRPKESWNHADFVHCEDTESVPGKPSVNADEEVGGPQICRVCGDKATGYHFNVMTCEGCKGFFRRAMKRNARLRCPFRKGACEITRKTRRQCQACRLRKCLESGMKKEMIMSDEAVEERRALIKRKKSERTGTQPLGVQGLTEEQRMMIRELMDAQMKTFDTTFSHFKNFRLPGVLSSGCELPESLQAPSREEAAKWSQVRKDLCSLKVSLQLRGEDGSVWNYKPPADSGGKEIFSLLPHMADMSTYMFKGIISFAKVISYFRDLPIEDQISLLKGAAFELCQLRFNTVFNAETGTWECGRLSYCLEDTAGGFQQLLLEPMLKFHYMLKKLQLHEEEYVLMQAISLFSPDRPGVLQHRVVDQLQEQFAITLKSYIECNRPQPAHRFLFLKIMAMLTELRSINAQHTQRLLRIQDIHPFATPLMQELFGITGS
Procedure: NVS_NR_hPXR is a biochemical, single-readout assay that uses extracted gene-proteins in a cell-free assay. Measurements were taken 2 hours after chemical dosing in a 384-well plate.NVS_NR_hPXR is one of one assay component(s) measured or calculated from the NVS_NR_hPXR assay. It is designed to make measurements of fluorescent resonance energy transfer, a form of binding reporter, as detected with fluorescent resonance energy transfer signals by Time-Resolved Fluorescence Resonance Energy Transfer (TR-FRET) technology.Data from the assay component NVS_NR_hPXR was analyzed into 1 assay endpoint. This assay endpoint, NVS_NR_hPXR, was analyzed in the positive analysis fitting direction relative to DMSO as the negative control and baseline of activity. Using a type of binding reporter, loss-of-signal activity can be used to understand changes in the binding as they relate to the gene NR1I2. Furthermore, this assay endpoint can be referred to as a primary readout, because the performed assay has only produced 1 assay endpoint. To generalize the intended target to other relatable targets, this assay endpoint is annotated to the nuclear receptor intended target family, where the subfamily is non-steroidal.
Binding assays used specific radioligands (tritiated, iodinated) with non-radioactive competitive displacement ligands in agonist or antagonist protocols (as indicated) and various reference compounds and inhibitors to titrate specific binding to receptors and transporters. Most enzyme assays (CYPs, kinases, phosphatases, proteases, HDACs) used recombinant protein and specific substrates (fluorescence mostly, some colorimetric and radioactive) and inhibitors, followed by a biochemical separation of substrate and product. All assays for the biochemical HTS were initially run in duplicate at a single concentration (10 uM for CYP450 assays and 25 uM for all others). […] Each assay was run with positive and negative controls, and concurrent controls on every plate. The follow-up (secondary) screen tested active chemical-pairs in concentration series, as well as a few additional assays not tested in the primary screen, some selected negative inactives, and several cases re-run in the concentration series for confirmatory purposes.
With `CCOC(=O)COc1ccc(Cl)cc1Cl` the outcome was “inactive”. With `[CH3][Sn]([CH3])([Cl])[Cl]` the outcome was “inactive”. With `Cc1cc(C)c(C2=C(OC(=O)CC(C)(C)C)C3(CCCC3)OC2=O)c(C)c1` the outcome was “inactive”. With `O=C(NC(=O)c1c(F)cccc1F)Nc1ccc(Oc2ccc(C(F)(F)F)cc2Cl)cc1F` the outcome was “inactive”. With `CCOC(=O)NC(=S)Nc1ccccc1NC(=S)NC(=O)OCC` the AC50 was 6.55 µM (active). `CC(C)(c1cc(Cl)c(O)c(Cl)c1)c1cc(Cl)c(O)c(Cl)c1` was tested, and the AC50 was 5.12 µM (active). `CC(C)[C@@H](C(=O)O[C@@H](C#N)c1cccc(Oc2ccccc2)c1)c1ccc(Cl)cc1` was tested, and the outcome was “inactive”. With `CCc1cccc(C)c1N(C(=O)CCl)[C@@H](C)COC` the AC50 was 5.91 µM (active). With `Cc1ccc(C)c2ccccc12` the outcome was “inactive”. `CN(C)C(=O)C(c1ccccc1)c1ccccc1` was tested, and the outcome was “inactive”. In the case of `CCCCCCCCCCCCCCCC[N+](C)(C)C`, the AC50 is reported as 0.899 µM (active). With `CCC(=O)c1ccc(Cl)cc1` the outcome was “inactive”. With `Oc1ccc(Cl)cc1` the outcome was “inactive”.

From PubChem BioAssay (EPA / NIEHS)
